Reference: PubChem BioAssay (NCATS)
Several values for one entry are separate records, joined by “and”; a condition that tells them apart may be missing. Equal entries are not always repeated. Inconclusive results are not listed. Activity calls are given as the source filed them. The call rests on the fitted dose curve; in most records, active means well fitted inhibition curve with a large enough effect; inconclusive means small, poorly fitted or top-dose-only effect; inactive means flat fitted curve, though single readings scatter.

test system: KB-3-1; assay: Cytotoxic Profiling of Annotated Libraries Using Quantitative High-Throughput Screening (AID 1296008); conditions: Five cell lines viability, CellTiter-Glo ATP luminescence, 48-72 h; max response: active compounds read low; further: nearly all actives have a fitted effect of over 60% in size
Excerpt: Cell-based phenotypic screening is a commonly used approach to discover biological pathways, novel drug targets, chemical probes and high-quality hit-to-lead molecules. Many hits identified from high-throughput screening campaign are ruled out through a series of follow-up potency, selectivity/specificity, and cytotoxicity assays. Prioritization of molecules with little or no cytotoxicity for a more in-depth downstream evaluation influence the future direction of projects, so cytotoxicity profiling of the screening libraries at early stage is essential for increasing the likelihood of candidate success. […] For the annotated library, we also examined the primary targets and mechanistic pathways regularly associated with cell death. To our knowledge, this is the first study to use high-throughput screening to profile large libraries for cytotoxicity assessment in both normal and cancer cell lines. In summary, the results generated here constitutes a valuable resource for the scientific community and provides insight on identifying cytotoxic compounds with particular mechanisms of action, and prioritizing compounds with suitable cytotoxicity profile for further evaluation.
A pintool (Kalypsys) was used to transfer 23 nL of compound solution to the 1536-well assay plates. After 48 or 72 hr incubation at 37 degree Celsius, 5% CO2 and 95% humidity, 2.5 uL of CellTiter-Glo (Promega) was dispensed into each well using a dispenser (Aspect Automation, St. Paul, MN) with solenoid valves (Lee Valves, Westbrook CT). Plates were left at room temperature for 10 min before imaging the ATP-coupled luminescence using a ViewLux microplate imager (PerkinElmer, Waltham, MA).
On the % scale 0 is the no-effect control and ±100 the full control effect; potency means the concentration at half of the fitted maximal effect.

SMILES | max response | outcome | Potency
OC(c1ccccc1)(c1ccccc1)C1CN2CCC1CC2 (stereo not given) | -22.3% (inactive) | – | –
CC(C)(O)[C@H]1O[C@H]2CC[C@@]3(C)[C@@](O)(CC[C@H]4Cc5c([nH]c6ccccc56)[C@@]43C)C2=CC1=O | 9.13% (inactive) | – | –
CCCCCOc1cc2c(cc1-c1cc(/C=C/C(=O)O)ccc1O)C(C)(C)CCC2(C)C | – | inactive | –
O=[N+]([O-])C(Br)(CO)CO | 1.16% (inactive) | – | –
C[N+]1([O-])[C@@H]2CC[C@H]1CC(OC(=O)C(CO)c1ccccc1)C2 (stereo not given in full) | -12.1% (inactive) and -9.46% (inactive) | – | –
CN1[C@@H]2CC[C@H]1CC(OC(=O)C1C=Nc3ccccc31)C2 (stereo not given in full) | 7.85% (inactive) | – | –
CCCCC[C@@H](O)C1C(=O)OC(C)[C@H](O)/C=C/C=C/C=C/C=C/C=C(\C)C(O)C(O)C(O)C[C@H](O)C[C@H](O)C[C@H](O)C[C@H](O)C[C@@H]1O (stereo not given in full) | -4.4% (inactive) and -1.2% (inactive) | – | –
C[C@@H]1[C@@H]2Cc3ccc(O)cc3[C@@]1(C)CCN2CC1CC1 | -3.25% (inactive) | – | –
CCOC(=O)c1ccccc1C(=O)OCC | -4.85% (inactive) | – | –
COc1cc(CCNCc2ccccc2O)c(OC)cc1C#N | – | inactive | –
CC1(C)S[C@@H]2[C@H](N)C(=O)N2[C@H]1C(=O)O | -11.7% (inactive) | – | –
O[C@H]1[C@H]2[C@H](O)CCCN2C[C@H]1O | -14% (inactive) | – | –
COC(=O)C1(C)CCC(O)C2(C)c3c(O)cc(C(C)C)cc3C(O)C(OC(C)=O)C12 (stereo not given) | – | inactive | –
COC1CC(O[C@H]2CC[C@@]3(C)C(=CCC4C3C(O)[C@@H](O)[C@]3(C)[C@@H](C(C)=O)CC[C@]43O)C2)OC(C)C1OC1CC(OC)C(OC2OC(C)C(O)C(O)C2O)C(C)O1 (stereo not given in full) | – | inactive | –
COC(=O)[C@@]12C(=O)C(C)C(=O)[C@]1(C)C(C)=C[C@H]1[C@]3(C=O)CC[C@H](OC(C)=O)C(C)(C)[C@H]3CC[C@@]12C (stereo not given in full) | 6.62% (inactive) | – | –
CCC1NC(=O)C2C(Cl)C(Cl)CN2C(=O)C(C(C)O)NC(=O)CC(c2ccccc2)NC(=O)C(CO)NC1=O (stereo not given) | – | inactive | –
Cc1cccc(C(C)c2cnc[nH]2)c1C (stereo not given) | 8.09% (inactive) | – | –
C[C@H]1CC[C@]2(NC1)O[C@H]1C[C@H]3[C@@H]4CC[C@H]5C[C@@H](O)CC[C@]5(C)[C@H]4CC[C@]3(C)[C@H]1[C@@H]2C | -2.2% (inactive) | – | –
COC1CC(O[C@H]2CC[C@]3(C=O)C4CC[C@]5(C)[C@@H](C6=CC(=O)OC6)CC[C@]5(O)[C@@H]4CC[C@]3(O)C2)OC(C)C1O[C@@H]1O[C@H](CO)[C@@H](O)[C@H](O)[C@H]1O (stereo not given in full) | – | – | 273 nM (active)
ClC1=C(Cl)[C@]2(Cl)[C@@H]3[C@H]4C[C@H]([C@@H]5O[C@H]45)[C@@H]3[C@@]1(Cl)C2(Cl)Cl | -3.16% (inactive) | – | –

SMILES | max response | outcome | Potency
COC1CC(OC2CCC3(C)C(=CCC4C3CCC3(C)C(C(C)OC5OC(COC6OC(CO)C(O)C(O)C6O)C(O)C(O)C5O)CCC43O)C2)OC(C)C1OC1OC(C)C(O)C(OC)C1O (stereo not given) | 9.26% (inactive) | – | –
CCN(CC)C(=O)/C(Cl)=C(\C)OP(=O)(OC)OC | -1.44% (inactive) | – | –
CCCCCCn1c(=O)c(C(=O)Nc2ccc(C(=O)OCCC)cc2)c(O)c2ccccc21 | – | inactive | –
OC1(c2ccc(Cl)cc2)c2ccccc2C2=NCCN21 (stereo not given) | 7.32% (inactive) | – | –
CC(C)[C@@]1(NC(=O)[C@@H]2C[C@@H]3c4cccc5[nH]cc(c45)C[C@H]3N(C)C2)O[C@@]2(O)[C@@H]3CCCN3C(=O)[C@H](Cc3ccccc3)N2C1=O | 25.3% (inactive) and -16.4% (inactive) | – | –
CNc1ccc(C(=O)CC(O)CCC(C)C2OC(=O)CC(O)CC(=O)CC(O)CC(O)CC(O)CC(O)CC3(O)CC(O)C(C(=O)OC)C(CC(O[C@@H]4O[C@H](C)[C@@H](O)[C@H](N)[C@@H]4O)/C=C/C=C/C=C/C=C/C=C/C=C/C=C/C2C)O3)cc1 (stereo not given in full) | -0.469% (inactive) | – | –
CCC1(C)CC(=O)NC(=O)C1 | 4.64% (inactive) | – | –
COc1ccccc1CN[C@H]1C2CCN(CC2)[C@H]1C(c1ccccc1)c1ccccc1 | -8.54% (inactive) | – | –
CC1=C2C[C@H]3[C@@H](CC=C4C[C@@H](O)CC[C@@]43C)[C@@H]2CC[C@]12O[C@@H]1C[C@H](C)CN[C@H]1[C@H]2C | 1.29% (inactive) | – | –
C[C@@]1(C(=O)O)CC[C@]2(C)CC[C@]3(C)C4=CC(=O)c5cc(O)c(O)cc5[C@]4(C)CC[C@@]3(C)[C@@H]2C1 | – | inactive | –
CCNC(C)Cc1cccc(C(F)(F)F)c1 (stereo not given) | 20.4% (inactive) | – | –
C[C@@]12C[C@@H](c3ccoc3)OC(=O)C1CC[C@]1(C)[C@H]2[C@H]2C=C[C@]1(O)C(=O)O2 (stereo not given in full) | 3.68% (inactive) | – | –
Clc1ccccc1Cl | 4.39% (inactive) | – | –
CC(=O)O[C@H]1C[C@H](O[C@H]2[C@@H](O)C[C@H](O[C@H]3[C@@H](O)C[C@H](OC4CC[C@@]5(C)[C@H](CC[C@@H]6[C@@H]5CC[C@]5(C)[C@@H](C7=CC(=O)OC7)CC[C@]65O)C4)O[C@@H]3C)O[C@@H]2C)O[C@H](C)[C@H]1O[C@@H]1O[C@H](CO)[C@@H](O)[C@H](O)[C@H]1O (stereo not given in full) | – | – | 206 nM (active)
O=C1CN=C(c2ccccc2)c2cc(Cl)ccc2N1CC1CC1 | 1.41% (inactive) | – | –
CNC(C)C(O)c1ccc(O)cc1 (stereo not given) | -2.38% (inactive) and -4.74% (inactive) | – | –
COC1C(O)C(C)OC(OC2C(CO)O[C@@H](O[C@@H]3CC4CCC5C(CC[C@]6(C)[C@@H](C7=CC(=O)OC7)CC[C@]56O)[C@@]4(C)[C@H](O)C3)C(O)C2O)C1O (stereo not given in full) | – | – | 862 nM (active)
CC(=O)Oc1ccc2c3c1O[C@H]1[C@@H](OC(C)=O)C=C[C@H]4[C@@H](C2)N(C)CC[C@@]341 | -5% (inactive) and 2.33% (inactive) | – | –
CC(C)(O)[C@@H]1[C@H]2OC(=O)[C@@H]1[C@]1(O)C[C@H]3O[C@]34C(=O)O[C@H]2[C@]14C | 0.436% (inactive) and -3.57% (inactive) | – | –
C[C@H]1CC[C@@H]2[C@@H](C)[C@H]3[C@H](C[C@H]4[C@@H]5CC=C6CC(O[C@@H]7O[C@H](CO)[C@H](O)[C@H](O[C@@H]8O[C@H](CO)[C@@H](O)[C@H](O)[C@H]8O)[C@H]7O[C@H]7O[C@@H](C)[C@H](O)[C@@H](O)[C@H]7O)CC[C@]6(C)[C@H]5CC[C@]34C)N2C1 (stereo not given in full) | 48.6% (inactive) | – | –
